This is a sample that favours compounds with a hit; in the whole collection about 1.8% have one here.
Myeloid diff 2 – myeloid differentiation induction; ER-HoxA9 myeloid progenitors, lysozyme-GFP differentiation, flow cytometry; calls only at 10 µM; 360,000 compounds, 1% hits; AID 624256;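 active means normalized GFP-positive differentiation at or above the plate's own cutoff, the solvent-only control mean plus 3 SD; inconclusive means no clear call, values can overlap the other calls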;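 further: cells exposed to compound for four days before flow analysis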
Granule exo inh – lytic granule exocytosis inhibition; TALL-104 LAMP-1 surface exposure, flow cytometry; cells stimulated with thapsigargin and PMA; inhibition, % at 10 µM; 360,000 compounds, 0.66% hits; AID 651702;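 active means inhibition above about 55%, limit read from the data; inconclusive means no clear call, values can overlap the other calls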
ABCB6 inh 2 – blocks the human ABCB6 transporter. fluorescence ratio to DMSO, % at 10 µM. 360,000 compounds, 0.19% hits. K562-ABCB6 porphyrin accumulation, flow cytometry, 1 h; stronger effect = lower value. Q9NP58;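 active means fluorescence ratio to DMSO below 75%, the collection mean minus 3 SD; inconclusive means too few cells collected in the well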;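 further: signal is porphyrin accumulated inside mitochondria; 100% equals median channel fluorescence of DMSO control wells; lower ratio means ABCB6 inhibition with less porphyrin fluorescence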
Target sequence (Q9NP58 whole entry, looked up): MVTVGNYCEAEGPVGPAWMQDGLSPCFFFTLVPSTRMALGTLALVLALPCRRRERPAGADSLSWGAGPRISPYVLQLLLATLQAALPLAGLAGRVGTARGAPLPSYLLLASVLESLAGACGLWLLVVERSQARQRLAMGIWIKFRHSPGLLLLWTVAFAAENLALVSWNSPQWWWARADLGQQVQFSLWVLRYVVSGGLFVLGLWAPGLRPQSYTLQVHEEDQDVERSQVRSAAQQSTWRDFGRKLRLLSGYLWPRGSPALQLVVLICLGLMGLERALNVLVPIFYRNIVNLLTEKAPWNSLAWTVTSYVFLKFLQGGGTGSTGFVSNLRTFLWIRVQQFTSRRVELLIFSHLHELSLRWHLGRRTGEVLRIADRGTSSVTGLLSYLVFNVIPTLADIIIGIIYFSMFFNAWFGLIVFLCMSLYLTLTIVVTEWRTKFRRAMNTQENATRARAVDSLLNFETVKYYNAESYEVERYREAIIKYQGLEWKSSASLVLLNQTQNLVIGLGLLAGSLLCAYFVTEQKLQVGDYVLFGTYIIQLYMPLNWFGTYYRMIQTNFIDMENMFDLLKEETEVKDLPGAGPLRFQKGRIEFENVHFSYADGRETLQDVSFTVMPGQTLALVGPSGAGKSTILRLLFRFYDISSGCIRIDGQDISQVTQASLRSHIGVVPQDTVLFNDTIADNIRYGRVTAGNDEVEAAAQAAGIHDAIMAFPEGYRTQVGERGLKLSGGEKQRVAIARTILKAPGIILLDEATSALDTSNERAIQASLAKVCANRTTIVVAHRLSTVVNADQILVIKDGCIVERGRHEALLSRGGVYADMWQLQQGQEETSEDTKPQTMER
An asterisk follows results filed as active; i = inactive; u = inconclusive; x = no result given; + = active, no number.

SMILES	Myeloid diff 2	Granule exo inh	ABCB6 inh 2
COc1ccc(N(CC(=O)Nc2ccccc2OC)S(=O)(=O)c2ccc(NC(C)=O)cc2)cc1	+	-1	99
Cc1ccc2nc(-c3ccc(NC(=S)NC(=O)C(C)C)cc3)sc2c1	i	49	99
O=C1NC(=S)S/C1=C/c1ccc(N2CCOCC2)o1	+	0	123
C=CC[C@@H](CC(=O)N[C@H](CO)Cc1ccccc1)C(=O)NC[C@H](OC(=O)[C@@H](CC=C)Cc1ccc(F)cc1)c1ccccc1	u	-11	79
COc1cc(CNc2ccc(N3CCCC3)cc2)ccc1OCc1ccccc1	+	-3	119
Cc1ccccc1N/C(=N/S(=O)(=O)c1ccccc1)c1ccc(F)cc1	+	-2	93
CN1CCN(c2ccccc2NC(=O)c2cc3ccccc3o2)CC1	+	-6	103
O=C(NC1CCCC1)C(c1cccs1)N(Cc1ccco1)C(=O)Cn1nnc(-c2cccs2)n1 (centres undefined)	i	-1	96
O=c1c2ccccc2nc(CSc2nnnn2-c2ccccc2)n1-c1ccccc1Cl	i	1	92
O=C(O)CSc1ncnc2nc[nH]c12	i	-1	99
O=C(CSc1nnc2scc(-c3ccccc3)n12)Nc1ccc2c(c1)OCCO2	i	0	92
COc1ccc(NC(=O)C(OC(=O)Cn2cnc3c2c(=O)n(C)c(=O)n3C)c2ccccc2)cc1Cl (centres undefined)	i	0	96
CS(=O)(=O)c1ccc(C(=O)OCC(=O)NC23CC4CC(CC(C4)C2)C3)cc1[N+](=O)[O-]	i	-2	105
O=C(O)c1cc(-c2ccc(/C=C3/SC(=S)N(Cc4ccccc4)C3=O)o2)ccc1Cl	+	90*	206
O=[N+]([O-])c1ccc(/C=N/NC(=S)Nc2ccc(Cl)cc2Cl)s1	i	94*	114
COc1ccc(C(C)=O)cc1CSc1nnc(-c2ccc(Cl)cc2)n1-c1ccccc1	i	73*	97
COc1ccc(-c2nnn(CC(=O)N(Cc3cccs3)C(C)C(=O)NC3CCCC3)n2)cc1OC (centres undefined)	+	-1	97
CCOc1ccc(CCN2C(=S)N([C@@H](Cc3ccc(O)cc3)CN3CCC[C@@H]3CN3C(=S)NC[C@@H]3CC(C)C)C[C@@H]2Cc2ccc(O)cc2)cc1	+	55	98
Cc1cccc(C(=O)NC(C(=O)Nc2ccc(S(=O)(=O)Nc3nccs3)cc2)C(C)C)c1 (centres undefined)	i	6	101
Cc1nc(SCC(=O)Nc2nc3ccccc3s2)c(C#N)c(C)c1C	i	3	80
O=S(=O)(c1ccccc1)c1nc(-c2ccccc2)oc1NCc1cccnc1	i	5	96
CC(C)(C)OC(=O)C[C@@H]1C/C=C\C[C@@H](CC(=O)N(CCO)Cc2ccccc2)C(=O)NC[C@@H](c2ccccc2)OC1=O	i	-8	96
COc1ccc(CNC(=O)CN2C(=O)CCSc3ccc(S(=O)(=O)N4CCCC4)cc32)cc1	i	10	102
COc1ccc(-c2nnc(N)s2)cc1	i	-1	87
O=C(OCC(=O)N1CCC(Cc2ccccc2)CC1)c1ccc(O)cc1	i	2	94
SMILES	Myeloid diff 2	Granule exo inh	ABCB6 inh 2
COC(=O)c1ccc2c(=O)n(-c3ccc(OC)cc3)c(=S)[nH]c2c1	+	5	i
CCOC(=O)c1sc(N=NC2=C(O)CC(C)(C)CC2=O)c(C(=O)OCC)c1C	i	0	96
COc1cc(/C=C2/CC/C(=C/c3ccc(O)c(OC)c3)C2=O)ccc1O	+	86*	172
Cc1cccc(-n2ncc3c2CCCC3NC(=O)CCCN2CCCCC2=O)c1C (centres undefined)	i	-2	101
COc1ccc(NS(=O)(=O)c2ccc3oc(SC)nc3c2)cc1	i	0	96
CCCN1C(=O)/C(=C2/C=Cc3ccccc3N2CC)SC1=S	+	0	127
CN1/C(=C\C(=O)c2ccco2)C(C)(C)c2ccccc21	u	-1	i
Cc1cccc(C)c1C(=NCCN(C)C)c1ccccc1	i	0	97
O=C(Nc1ccc2c3c(cccc13)CC2)c1cccc([N+](=O)[O-])c1	i	2	97
Cn1nc(-c2ccccc2)c(CSc2ccccc2Cl)c1Cl	+	-2	427
COc1ccc(NC(=O)CN2C(=O)NC3(CCCCCC3)C2=O)cc1Cl	i	-1	96
CN(Cc1cn(Cc2ccc(F)cc2)nn1)C1CN(Cc2cn(Cc3ccc(F)cc3)nn2)S(=O)(=O)C1 (centres undefined)	i	3	93
Cc1ccc(OC/C(=N\O)C(C)(C)C)c([N+](=O)[O-])c1	i	1	95
CCOC(=O)Cc1cn(C(=O)OC(C)(C)C)c2ccccc12	i	9	106
[O-][n+]1onc2c1CCc1c-2nn(-c2ccccc2Cl)[n+]1[O-]	x	-2	93
CSCc1cccc(C(=O)OC(C)C(=O)Nc2c(C)n(C)n(-c3ccccc3)c2=O)c1 (centres undefined)	i	-3	102
CCOC(=O)c1ccc(NC(=O)CN(C)S(=O)(=O)c2ccc(OC)cc2)cc1	+	8	104
CN1C(=O)/C(=N\OC(=O)c2cccc3ccccc23)c2ccccc21	i	80*	92
CCOc1ccccc1N1CCN(CC(=O)NC(C)c2ccccc2)CC1 (centres undefined)	i	-7	97
N#CC(C#N)=C1C=C2C=C(N3CCOCC3)CCC2CC1 (centres undefined)	+	5	135
COc1ccc(C(CC(=O)Nc2ccc(C)cn2)N2Cc3ccccc3C2=O)cc1 (centres undefined)	i	3	92
COc1ccccc1N1CCN(C(=O)c2ccc(Cl)c(S(=O)(=O)NCc3ccco3)c2)CC1	+	0	95
Cc1nc(SCC(=O)N2c3ccccc3NC(=O)CC2C)c2c(C)c(C)sc2n1 (centres undefined)	i	-2	97
COc1ccccc1C1(CCNC(C)c2cccs2)CCOC(C(C)C)C1 (centres undefined)	i	11	99
O=C(COc1ccc([N+](=O)[O-])cc1)Nc1ccc2c(c1)nc1n2CCOC1	+	1	98
SMILES	Myeloid diff 2	Granule exo inh	ABCB6 inh 2
CC(C)CCn1c(CN2CCN(c3cccc(Cl)c3)CC2)nc2c1c(=O)n(C)c(=O)n2C	+	4	97
CC(C)C[C@H]1CN(CCCC[C@H]2CNC(=O)C(=O)N2CC2CCCCC2)C(=O)C(=O)N1CCc1ccccc1	i	-7	101
COC(=O)[C@@H]1C[C@H]2CC[C@H](O)C[C@H]2N1Cc1ccc(-c2ccccc2)cc1	i	19	93
Cc1c(NS(=O)(=O)c2ccc(NCCN3CCOCC3)c([N+](=O)[O-])c2)c(=O)n(-c2ccccc2)n1C	i	-3	101
COC(=O)C1CCN(c2ccc([N+](=O)[O-])cc2)CC1	i	-2	99
CC(=O)Nc1ccccc1-c1nc2cc(C#N)c(C#N)cc2[nH]c1=O	i	-5	97

Bioassay records as filed in PubChem.
